esBAF inh = Bmi1 luciferase reporter increase in mESCs, primary screen, esBAF inhibitor project, mouse ES cells, Bmi1 luciferase knock-in, single point | reporter increase, % at 12.5 µM | 24 h; 100% = twice the neutral-well signal | 350,000 compounds, 2% hits | AID 602393, 2012; in the data active means activation above about 40%;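 further: a rise in the Bmi1 reporter signal indicates esBAF inhibition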
AF4-AF9 inh = inhibitors of AF4 peptide binding to AF9, primary screen, biochemical, AlphaScreen, biotin-AF4 peptide, FLAG-AF9, single point. inhibition, % at 10 µM. 350,000 compounds, 0.47% hits. Protein AF-9 (Homo sapiens), P42568;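 active means every replicate reaching a set inhibition limit, whatever the replicate mean, cut at about 25% in these data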
Wnt act = Wnt/beta-catenin pathway activators, primary screen, cell-based, plate reader, single point. 300,000 compounds, 1.2% hits. Wnt/beta-catenin reporter cell assay, activator. AID 743398, 2014. activation, % at 9.35 µM; in the data active means activation above about 30%, passing the limit was not always enough
FGF22 binding = binders of human FGF22 protein, primary screen, FGF22 synaptogenesis inhibitor project, biophysical, thermal shift, single point; Fibroblast growth factor 22 (Homo sapiens), Q9HCT0; recombinant FGF22 thermal shift, SYPRO orange fluorescence; percent of sucrose octasulfate shift, DMSO zero; activity (Tm shift, normalised), % at 9.99 µM; 340,000 compounds, 1.5% hits; AID 651658, 2012;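 active means mean Tm shift, scaled 0 neutral to 100 positive control, at about 1.3% or above, every replicate too, limit read from the data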
Target sequence (Q9HCT0 whole entry, looked up): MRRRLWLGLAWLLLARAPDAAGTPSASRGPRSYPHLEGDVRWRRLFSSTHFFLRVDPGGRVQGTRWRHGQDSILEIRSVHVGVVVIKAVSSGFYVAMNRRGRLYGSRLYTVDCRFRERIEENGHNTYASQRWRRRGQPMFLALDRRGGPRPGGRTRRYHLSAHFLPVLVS
SMARCA2 act = SMARCA2 (BRM) function activators, primary screen, cell-based, luminescence, high throughput | MG213 cells, MMTV-luciferase reporter, dexamethasone, overnight | activation, % at 9.1 µM | 370,000 compounds, 1% hits; in the data active means activation above about 7.8%
MITF act = activators of MITF-driven TRPM1 promoter reporter, primary screen, cell-based, SK-MEL-5, luciferase, single point | SK-MEL-5 TRPM1-promoter luciferase, 24 h; % of positive control, neutral wells = 0 | activation, % at 12.5 µM | 300,000 compounds, 0.75% hits | AID 588334, 2011;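 active means mean activation of at least 80% with every replicate also reaching 80%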
SMARCA2 conf = SMARCA2 (BRM) function activators, confirmation, cell-based, luminescence, triplicate | shares compounds with SMARCA2 act | MG213 cells, MMTV-luciferase with dexamethasone, overnight; MG213 cells expressing E1A, Rb sequestered; DMSO wells 0%, reference activator 100% | activation, % at 9.1 µM | 3,500 compounds, 30% hits | AID 652260, 2013;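 active means activation above its plate's cutoff, the mean activation of tested wells plus 3 SD, cut at about 7.9% in these data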
VP16 Luc act = GAL4-VP16 luciferase reporter activation, counter-screen for SMARCA2 (BRM) activator project, cell-based, pG5luc, luminescence, high throughput; shares compounds with SMARCA2 act; HEK293 GAL4-VP16 pG5luc reporter; scaled: DMSO wells 0%, SAHA wells 100%; activation, % at 9.1 µM; 3,500 compounds, 41% hits; AID 686939, 2013;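 active means activation above the solvent-only control well mean plus 3 SD, averaged across control plates, cut at about 5.2% in these data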
Numbers stand for hits; – = inactive; ? = inconclusive; · = not tested or not shown. Sampled rows, rich in hits. Any-hit rate of the full collection: about 4.3%.

SMILES | esBAF inh | AF4-AF9 inh | Wnt act | FGF22 binding | SMARCA2 act | MITF act | SMARCA2 conf | VP16 Luc act
CCOC(=O)CSC1=NC(=O)/C(=C\c2ccc(Cl)cc2)S1 | – | · | · | · | 9.3 | – | – | –
O=C(CN1C(=O)CSC1=O)Nc1ccccc1N1CCOCC1 | – | · | · | · | 9.8 | – | – | –
Cc1ccccc1Oc1cc(-n2ncc(Cl)c(Cl)c2=O)ncn1 | · | – | – | – | 11.2 | – | – | –
CN1CCc2c(sc3c2C(=O)NC(c2cccs2)N3)C1 (stereo not drawn) | – | – | – | – | 11 | – | – | –
Oc1ccc(-c2csc(Nc3ncccn3)n2)c(O)c1 | 82 | – | 94 | – | 9.4 | 104 | 11 | 10
Cc1c(Cl)cnc(NC(=O)COC(=O)CCc2nc3ccccc3s2)c1Cl | – | – | – | – | 9.3 | – | – | –
Fc1ccc(NCc2cn3ccccc3n2)cc1 | ? | · | · | · | 9.7 | – | – | 6.3
Cc1ccc(C(=O)N/C(=C/c2ccc(-c3ccc([N+](=O)[O-])cc3)o2)C(=O)NCCCN(C)C)cc1 | · | – | – | – | 9.5 | · | 12.1 | –
O=C(NC1CCCCC1)N1C[C@@H]2N[C@H](C1)C2c1ccc(-c2cccc(F)c2)cc1 (stereo partly drawn) | · | – | · | · | · | · | · | ·
COCCOC(=O)N1C(=O)[C@@]2(c3cc(C#Cc4ccc(OC)cc4)ccc31)[C@H](C(=O)N1CCc3cc(OC)c(OC)cc3C1)[C@H]1C(=O)O[C@H](c3ccccc3)[C@H](c3ccccc3)N1[C@@H]2c1ccc(OCCO)cc1 | · | – | · | – | · | · | · | ·
COc1cccc(-c2cnc3c(NC=O)cc(-c4cccc(C(=O)N(C)C)c4)cn23)c1 | – | – | – | – | 12.3 | · | – | –
CCN(CC)C(=O)CN(C#N)c1nc(C)cc(C)n1 | – | – | – | – | – | – | · | ·
COCC(=O)N1CC(=O)N2[C@H](CO)[C@@H](c3ccc(Br)cc3)[C@@H]2C1 | · | – | · | – | · | · | · | ·
O=C(Nc1ccccc1)Nc1ccc2c(c1)[C@@H]1C[C@H](CC(=O)N3CCOCC3)O[C@H](CO)[C@@H]1O2 | – | · | · | – | · | · | · | ·
CN(C)c1cnn(-c2ccccc2)c(=O)c1Cl | · | – | – | – | 8.5 | – | – | –
COc1cc2c(cc1NC(=O)c1ccco1)CCCC2 | 76 | – | – | – | 10 | – | 7.9 | 11
COc1ccc(C(=O)Cc2ccc3c(c2)OCO3)c(O)c1 | · | · | 37 | · | 8.2 | – | – | 8.9
O=C(N/N=C/c1cccc([N+](=O)[O-])c1)c1cccc2cc[nH]c12 | · | – | – | – | – | – | · | ·
COc1cc(-c2cc(NC=O)c3ncc(-c4ccc(C(C)=O)cc4)n3c2)ccc1O | – | – | – | – | 14.2 | · | 21.0 | –
COc1ccc(S(=O)(=O)N(C)C[C@H]2Oc3ccc(NS(C)(=O)=O)cc3C(=O)N([C@@H](C)CO)C[C@@H]2C)cc1 | – | – | · | – | · | · | · | ·
C[C@H](CO)N1C[C@H](C)[C@H](CN(C)S(=O)(=O)c2cccs2)Oc2c(NS(=O)(=O)c3ccc(F)cc3)cccc2C1=O | – | – | · | – | · | · | · | ·
C[C@@H]1CN([C@H](C)CO)C(=O)c2cccc(NC(=O)c3cnccn3)c2O[C@H]1CN(C)S(=O)(=O)c1cn(C)cn1 | · | – | · | – | · | · | · | ·
CO[C@H]1CN(C)C(=O)c2cc(NC(=O)NC(C)C)ccc2OC[C@@H](C)N(C)C[C@H]1C | – | – | · | – | · | · | · | ·
CCCNC(=O)C1CC(=O)N(c2ccc(OCc3ccc(F)cc3)cc2)C1 (stereo not drawn) | ? | – | – | – | – | – | · | ·
C[C@@H]1CCCCO[C@H](CN(C)Cc2ccc3c(c2)OCO3)[C@H](C)CN([C@@H](C)CO)C(=O)c2cc(NC(=O)C3CCCCC3)ccc2O1 | – | – | · | – | · | · | · | ·
